Results filed as inconclusive are left out. Calls of active or inactive are those of the source. Unless noted, calls follow the shape of the dose curve; as a rule, active = well fitted curve in the direction sought with a large enough effect; inconclusive = small, poorly fitted or top-dose-only effect, or another doubt; inactive = no such curve, though single readings can be large; an effect the other way counts as inactive or inconclusive.
Key:
[1] = Cellular Toxicity (caspase-3) H-4-II-E (AID 663);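 also: 0% = DMSO basal and 100% = 100 µM tamoxifen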
Procedure, shortened: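 Rat hepatoma H-4-II-E cells (1500/well) plated 5 hr, then exposed to compound titrations for 16 hr at 37 °C. Caspase-Glo 3/7 luminescence read after 20 min at RT; data normalized to DMSO and 100 uM tamoxifen, AC50 from Hill fits.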

[2] = Cellular Toxicity (caspase-3) Hek293 (AID 664);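 also: cells exposed to compound for 16 h at 37 °C before readout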
Procedure, shortened: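 HEK293 cells were exposed to compounds in complete medium for 16 hr at 37 °C, then caspase-3/7 activity was read by Caspase-Glo 3/7 luminescence after 20 min at room temperature. Data normalized to DMSO and 100 uM tamoxifen; AC50 from Hill fits.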

[3] = Cellular Toxicity (caspase-3) N2a (AID 665);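 also: compound exposure lasted 16 h at 37 °C before readout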
Procedure, shortened: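 Mouse N2a neuroblastoma cells (1500/well) were treated with compounds for 16 h at 37 °C, then caspase-3/7 activity was read by Caspase-Glo luminescence after 1 h at room temperature. Data were normalized to DMSO and 10 uM staurosporine; AC50 from Hill fits.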

[4] = Cellular Toxicity (caspase-3) NIH 3T3 (AID 666);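 also: 0% = DMSO basal and 100% = 100 µM tamoxifen stimulation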
Procedure, shortened: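 Mouse NIH 3T3 fibroblasts (1000 cells/well) were treated with compound for 16 hr at 37°C in complete medium; caspase-3/7 activity was read by Caspase-Glo luminescence. Normalized to DMSO and 100 uM tamoxifen; AC50 from Hill fits.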

[5] = Cellular Toxicity (caspase-3) Renal Proximal Tubule (AID 667);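 also: cells exposed to compound for 16 hours at 37 °C before detection; 0% = DMSO basal and 100% = 10 µM staurosporine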
Procedure, shortened: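 Caspase-Glo 3/7 read-out, rat primary kidney proximal tubule cells. Compound exposure 16 h, 37 °C; detection after 1 h at RT. Activity scaled to DMSO and 10 uM staurosporine.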

[6] = biological target: Cytochrome P450 3A4 (Homo sapiens) (UniProt P08684); assay: qHTS Assay for Inhibitors and Substrates of Cytochrome P450 3A4 (AID 884); also: nearly all actives have a fitted effect of over 50% in size; also: potency is read from the fitted curve at half-maximal effect
Procedure, shortened: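 20 nM human CYP3A4 with 25 uM Luciferin-PPXE (at KM) in 200 mM KPO4, preincubated 10 min with compound; NADPH regeneration started a 60 min RT reaction. Luciferin detected by luminescence, normalized to 57 uM ketoconazole as full inhibition.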

[7] = Cell Viability - LYMP2-001 (AID 921);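 also: series mostly up to about 92 µM; cells exposed to compound for 24 h at 37 °C; 0% = DMSO only and full inhibition = tetraoctylammonium bromide control wells; nearly all actives have a fitted effect of over 70% in size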
Procedure, shortened: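 A lymphoblastoid cell line of human origin was treated with library compounds across a concentration series for 24 hours, and viable cell number was estimated from ATP-driven luciferase light output. Hill modeling gave AC50.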

[8] = MultiTox-Fluor Cytotoxicity Assay - LYMP1-001 - Dead Cells (AID 946);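 also: 0% = DMSO and 100% = tetraoctylammonium bromide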
Procedure, shortened: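 In this qHTS, 15 uM tetraoctylammonium bromide defined 100% and DMSO defined basal activity. Lymphoblastoid cells (LYMP1-001, 2500 per well) received compound for 16 hr at 37 C before a fluorogenic dead-cell substrate readout at 485/520 nm.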

[9] = MultiTox-Fluor Cytotoxicity Assay - LYMP1-001 - Live Cells (AID 947);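 also: 0% = DMSO only and full inhibition = tetraoctylammonium bromide control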
[10] = Cell Viability - LYMP1-002 - Assay at 16 hr (AID 948);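 also: 0% = DMSO alone and full effect = 92 µM tetraoctylammonium bromide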
Procedure, shortened: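 In this qHTS, lymphoblastoid LYMP1-002 cells (human) receive compounds for 16 hr at 37 C. Viability is taken from CellTiter-Glo ATP luminescence, and AC50 derives from standard Hill fits.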

[11] = MultiTox-Fluor Cytotoxicity Assay - LYMP1-002 - Live Cells (AID 955); also: % is scaled to controls: 0 for no effect and ±100 for the full control effect
Procedure, shortened: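 Human lymphoblastoid LYMP1-002 cells, 2500/well in complete medium, rested 5 hr at 37 C, then exposed to compounds for 16 hr at 37 C. Live-cell protease cleavage of GF-AFC read by fluorescence (Ex/Em 405/510) after 60 min at room temperature; AC50 from Hill fits.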

[12] = MultiTox-Fluor Cytotoxicity Assay - LYMP1-002 - Dead Cells (AID 960);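 also: 0% = DMSO and 100% = tetraoctylammonium bromide; nearly all actives have a fitted effect of over 60% in size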
Procedure, shortened: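 Human lymphoblastoid cells (LYMP1-002), 2500/well in complete medium, were exposed to compounds for 16 hr at 37 C. Dead-cell protease activity was read as bis-AAF-R110 fluorescence (Ex/Em 485/520), normalized to DMSO and 15 uM tetraoctylammonium bromide; AC50 from Hill fits.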

[13] = biological target: Cytochrome P450 2C9 (Homo sapiens) (UniProt P11712); assay: qHTS Assay for Inhibitors and Substrates of Cytochrome P450 2C9 (AID 883); also: % is scaled to controls: 0 for no effect and ±100 for the full control effect; nearly all actives have a fitted effect of over 60% in size
Procedure, shortened: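 Signal: luciferase luminescence reporting luciferin produced by CYP2C9. Conditions: 10nM enzyme, Luciferin-H 100uM at KM, 25mM KPO4, 37C, 60 min NADPH-driven reaction. Reference: 57uM sulphaphenazole as 100% inhibition.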

[14] = biological target: Cytochrome P450 3A4 (Homo sapiens) (UniProt P08684); assay: qHTS Assay for Activators of Cytochrome P450 3A4 (AID 885); also: nearly all actives have a fitted effect of over 65% in size
Procedure, shortened: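 Quantitative HTS format: compounds preincubated with 20nM human CYP3A4 and Luciferin-PPXE substrate at KM, reaction started by NADPH regeneration, stopped after 60 min, luciferase luminescence read 20 min later.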

[15] = biological target: Cytochrome P450 2C19 (Homo sapiens) (UniProt P33261); assay: qHTS Assay for Inhibitors and Substrates of Cytochrome P450 2C19 (AID 899); settings: recombinant CYP2C19, luciferin-H EGE luminescence; also: potency is read from the fitted curve at half-maximal effect; nearly all actives have a fitted effect of over 60% in size
Procedure, shortened: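 Signal comes from luciferase acting on luciferin released by CYP2C19-mediated hydroxylation of Luciferin-H EGE, 10uM (KM). Assay mix: 5nM enzyme, 50mM KPO4; 60 min at 37C with NADPH regeneration. Data normalized against 57uM ketoconazole.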

[16] = Confirmation and Secondary Assay for Modulators of Hemoglobin Beta Chain Splicing at IVS2 705 locus (AID 930);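 also: HeLa cells stably expressing the EGFP-705 splicing reporter; GFP fluorescence per well restored by corrected splicing of the IVS2-705 intron in EGFP; series mostly up to about 46 µM; % of control where 0% means no effect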
Procedure, shortened: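 Secondary splice-site specificity test uses HeLa expressing CMV-driven EGFP interrupted by IVS2-705; cells were treated 2 days at 37C with 500 nM antisense PNA as positive control.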

[17] = biological target: Guanine nucleotide-binding protein G(i) subunit alpha-1 (Homo sapiens) (UniProt P63096); assay: qHTS Assay for Inhibitors of RGS12 GoLoco Motif Activity (Green Fluorophore) (AID 879);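 also: 0% = labeled peptide with Gαi1 and full inhibition = labeled peptide alone without protein; negative values mean loss of peptide binding seen as reduced polarization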
Procedure, shortened: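 Fluorescence polarization assay: 50 nM Gαi1 with 10 nM FITC-labeled RGS12 GoLoco peptide in 10 mM Tris pH 7.5, 150 mM NaCl, 0.1 mM GDP, 0.05% NP40, 10 min at room temperature with compound.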

[18] = biological target: Pyruvate kinase (Leishmania mexicana) (UniProt Q27686); assay: qHTS Validation Assay for Inhibitors of Leishmania Mexicana Pyruvate Kinase (AID 945);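 also: 0% = DMSO only neutral control wells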
Procedure, shortened: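 Read-out: luminescence from PKLight stop/detection reagent, data normalized to DMSO. Reaction: 0.2 nM E451W LmPYK, 0.5 mM PEP, 0.1 mM ADP, pH 7.2, 1 h room temperature.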

[19] = biological target: Pyruvate kinase PKM (Homo sapiens) (UniProt P14618); assay: qHTS Assay for Activators of Human Muscle Pyruvate Kinase (AID 954; active = well fitted curve in the direction sought with a large enough effect, not every such curve was filed as active;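 also: 0% = uninhibited enzyme and -100% = no enzyme or full thiadiazolimine inhibition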)
Procedure, shortened: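 Enzyme was run at intermediate activity so both inhibitors and activators could be detected. ATP formed from ADP and PEP by 0.1 nM human PKM2 during a 1 h room-temperature incubation was quantified by coupled luciferase luminescence.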

[20] = Confirmation and Secondary Assay for Modulators of Hemoglobin Beta Chain Splicing at IVS2 654 locus (AID 910);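 also: HeLa cells stably carrying EGFP split by mutant beta-globin IVS2-654 intron; % of control where 0% means no effect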
Procedure, shortened: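 HeLa cells stably expressing EGFP interrupted by β-globin IVS2-654 intron, seeded overnight in Opti-MEM/2% FCS, then treated 2 days at 37 °C. Restored splicing read as total peak GFP intensity per well by laser scanning cytometry (488 nm excitation, 500–520 nm emission); 500 nM antisense PNA as control.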

Cytochrome P450 3A4 (Homo sapiens), sequence (P08684 whole entry, looked up): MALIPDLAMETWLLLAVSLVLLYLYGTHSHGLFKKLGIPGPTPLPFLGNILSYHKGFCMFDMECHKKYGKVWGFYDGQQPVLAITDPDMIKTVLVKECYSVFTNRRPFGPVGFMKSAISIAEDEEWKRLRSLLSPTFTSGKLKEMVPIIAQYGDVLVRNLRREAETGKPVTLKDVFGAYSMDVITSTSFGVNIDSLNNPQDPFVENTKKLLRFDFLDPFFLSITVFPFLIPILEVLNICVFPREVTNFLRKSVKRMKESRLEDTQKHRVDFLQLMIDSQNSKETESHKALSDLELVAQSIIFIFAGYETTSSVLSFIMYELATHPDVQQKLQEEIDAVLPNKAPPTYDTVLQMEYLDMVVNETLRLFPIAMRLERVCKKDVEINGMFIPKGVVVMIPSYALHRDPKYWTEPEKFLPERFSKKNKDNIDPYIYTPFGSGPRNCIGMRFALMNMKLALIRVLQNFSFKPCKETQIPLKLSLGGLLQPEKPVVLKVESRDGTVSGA
Pyruvate kinase (Leishmania mexicana), sequence (Q27686 2-499 E452W): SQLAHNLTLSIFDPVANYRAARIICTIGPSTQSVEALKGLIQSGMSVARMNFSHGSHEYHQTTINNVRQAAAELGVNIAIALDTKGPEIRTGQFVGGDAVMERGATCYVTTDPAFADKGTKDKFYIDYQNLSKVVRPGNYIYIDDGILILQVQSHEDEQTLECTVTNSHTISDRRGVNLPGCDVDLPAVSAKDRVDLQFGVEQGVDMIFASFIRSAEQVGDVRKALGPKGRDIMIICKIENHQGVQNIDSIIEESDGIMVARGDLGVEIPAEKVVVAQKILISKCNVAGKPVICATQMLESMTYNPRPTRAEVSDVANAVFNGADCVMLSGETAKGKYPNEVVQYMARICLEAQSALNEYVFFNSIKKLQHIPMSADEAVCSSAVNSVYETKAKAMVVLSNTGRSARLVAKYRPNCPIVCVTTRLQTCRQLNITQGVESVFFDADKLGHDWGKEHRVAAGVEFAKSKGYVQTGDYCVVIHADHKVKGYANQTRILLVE
Cytochrome P450 2C9 (Homo sapiens), sequence (P11712 whole entry, looked up): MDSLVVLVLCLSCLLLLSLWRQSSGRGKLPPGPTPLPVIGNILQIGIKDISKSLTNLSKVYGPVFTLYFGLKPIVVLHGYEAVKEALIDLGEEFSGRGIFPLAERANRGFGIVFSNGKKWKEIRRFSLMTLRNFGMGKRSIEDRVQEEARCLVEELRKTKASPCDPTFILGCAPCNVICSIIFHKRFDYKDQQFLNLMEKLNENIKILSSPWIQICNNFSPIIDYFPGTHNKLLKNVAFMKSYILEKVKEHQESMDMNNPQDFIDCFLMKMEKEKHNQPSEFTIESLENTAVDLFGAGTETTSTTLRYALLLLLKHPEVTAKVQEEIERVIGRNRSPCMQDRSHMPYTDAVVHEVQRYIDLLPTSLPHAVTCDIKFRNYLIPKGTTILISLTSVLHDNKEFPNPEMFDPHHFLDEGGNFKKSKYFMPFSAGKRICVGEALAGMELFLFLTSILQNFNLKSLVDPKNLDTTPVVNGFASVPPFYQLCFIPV
Guanine nucleotide-binding protein G(i) subunit alpha-1 (Homo sapiens), sequence (P63096 whole entry, looked up): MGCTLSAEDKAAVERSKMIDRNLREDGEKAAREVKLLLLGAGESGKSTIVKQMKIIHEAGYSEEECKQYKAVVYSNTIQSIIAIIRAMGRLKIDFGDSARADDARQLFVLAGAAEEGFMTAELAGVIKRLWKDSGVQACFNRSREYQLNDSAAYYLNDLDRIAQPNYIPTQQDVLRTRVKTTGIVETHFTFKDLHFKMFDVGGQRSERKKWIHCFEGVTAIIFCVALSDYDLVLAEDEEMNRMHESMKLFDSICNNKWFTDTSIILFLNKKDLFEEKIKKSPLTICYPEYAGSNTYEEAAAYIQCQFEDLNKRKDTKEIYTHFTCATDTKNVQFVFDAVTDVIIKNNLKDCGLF
Cytochrome P450 2C19 (Homo sapiens), sequence (P33261 whole entry, looked up): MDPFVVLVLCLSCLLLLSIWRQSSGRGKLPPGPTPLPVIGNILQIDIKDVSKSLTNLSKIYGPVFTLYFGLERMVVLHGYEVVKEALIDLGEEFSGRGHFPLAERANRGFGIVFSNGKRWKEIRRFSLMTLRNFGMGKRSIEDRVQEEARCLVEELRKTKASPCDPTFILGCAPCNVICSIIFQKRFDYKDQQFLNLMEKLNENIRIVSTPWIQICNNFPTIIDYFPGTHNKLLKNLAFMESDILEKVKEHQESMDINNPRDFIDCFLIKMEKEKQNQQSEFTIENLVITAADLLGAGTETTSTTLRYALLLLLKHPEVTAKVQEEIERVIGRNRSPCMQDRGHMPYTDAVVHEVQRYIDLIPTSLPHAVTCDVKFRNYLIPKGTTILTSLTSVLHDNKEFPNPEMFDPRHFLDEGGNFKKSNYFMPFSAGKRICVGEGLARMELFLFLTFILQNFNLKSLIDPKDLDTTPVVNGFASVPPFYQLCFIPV
Pyruvate kinase PKM (Homo sapiens), sequence (P14618 whole entry, looked up): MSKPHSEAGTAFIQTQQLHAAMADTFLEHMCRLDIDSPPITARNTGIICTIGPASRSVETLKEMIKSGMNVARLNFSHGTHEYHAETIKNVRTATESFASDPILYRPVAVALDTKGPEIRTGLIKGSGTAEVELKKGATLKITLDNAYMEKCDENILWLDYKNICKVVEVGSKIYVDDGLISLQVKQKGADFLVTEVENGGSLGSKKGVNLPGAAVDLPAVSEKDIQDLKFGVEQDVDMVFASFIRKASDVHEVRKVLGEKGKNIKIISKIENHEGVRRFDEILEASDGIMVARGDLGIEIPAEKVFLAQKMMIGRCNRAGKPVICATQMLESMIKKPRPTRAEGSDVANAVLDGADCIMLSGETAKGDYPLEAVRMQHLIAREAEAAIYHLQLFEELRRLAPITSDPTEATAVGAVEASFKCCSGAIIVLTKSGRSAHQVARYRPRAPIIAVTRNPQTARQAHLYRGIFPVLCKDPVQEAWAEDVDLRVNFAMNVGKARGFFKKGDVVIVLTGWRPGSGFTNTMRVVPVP

CC(=O)O[C@@H]1CC(C)=C2[C@H]1[C@H](C)CC[C@H]2/C=C(\C)C(=O)O
inactive: outcome [1] | outcome [2] | outcome [3] | outcome [4] | outcome [5] | Potency [6] | outcome [7] | outcome [8] | outcome [9] | outcome [10] | outcome [11] | outcome [12]

COc1ccc2c(OC)c3ccoc3nc2c1OC
active: Potency [6] 12.6 µM | Potency [15] 10 µM
inactive: outcome [13] | outcome [14]

Cc1ccc(N)cc1O
inactive: outcome [1] | outcome [2] | outcome [3] | outcome [4] | outcome [5] | Potency [6] | outcome [7] | outcome [8] | outcome [9] | outcome [10] | outcome [11] | outcome [12]

Nc1ccccc1N
inactive: outcome [1] | outcome [2] | outcome [3] | outcome [4] | outcome [5] | outcome [8] | outcome [10] | outcome [11] | outcome [12]

Cc1ccccc1CN1C2=NCCN2C(=O)C2=C1CCN(Cc1ccccc1)C2
inactive: activity change, positive = activation [14] -40.7% [at 11.4 µM]

COc1ccc(C[C@H](N)C(=O)N[C@@H]2[C@H](O)[C@H](n3cnc4c(N(C)C)ncnc43)O[C@@H]2CO)cc1
inactive: outcome [14]

Nc1nc2c(ncn2[C@@H]2O[C@H](CO)[C@@H](O)[C@H]2O)c(=O)[nH]1
inactive: Potency [6]

CC(C)C(N)C(=O)OCCOCn1cnc2c(=O)[nH]c(N)nc21 (stereo not given)
inactive: Potency [6] | outcome [16]

CC(=O)O[C@H]1C(=O)[C@@]2(C)[C@H]([C@H](OC(=O)c3ccccc3)[C@]3(O)C[C@H](OC(=O)[C@H](O)[C@@H](NC(=O)c4ccccc4)c4ccccc4)C(C)=C1C3(C)C)[C@]1(OC(C)=O)CO[C@@H]1C[C@@H]2O
inactive: outcome [17] | outcome [18] | outcome [19]

CC(=O)c1cc2c(cc1O)OC(C)(C)C=C2
inactive: outcome [14] | outcome [20] | outcome [16]

CC(C)[N+]1(C)C2CCC1CC(OC(=O)C(CO)c1ccccc1)C2 (stereo not given)
inactive: outcome [20] | outcome [16]

Source: PubChem BioAssay (NCATS)
